Hit rate of the full screen: of about 2,100 compounds, about 480 (23%) were called active. Not shown: some 5% with an inconclusive outcome.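 How the source made its calls: active means fitted curve reaches 40% activation at or below the top valid concentration, in every replicate test; inconclusive means replicate tests disagree on the call; inactive means the rest, including activity in the opposite direction.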 A selection follows. Entries with a potency or affinity are not part of this list.
Assay: activators raising PGC1a acetylation in cells, dose response, cell-based, cherry-picked samples, set 6 (AID 720513);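 further: cells made to overexpress flag tagged PGC1a plus GCN5 acetyltransferase by viral infection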
Details: U2OS PGC1a acetylation AlphaLISA, overnight, 0 = neutral, -100 = inhibitor control; series mostly up to 19.5 µM; activation (acetylation increase): at the top concentration

Activation (acetylation increase), inactive:
CC(C)c1ccc(NC(=O)c2n[nH]c(=O)c3ccccc23)cc1 1.85%
COc1ccc2nc3cc(Cl)ccc3c(Nc3cc(CN4CCCC4)c(O)c(CN4CCCC4)c3)c2n1 -57.3%
Cc1noc(C)c1NC(=O)Nc1ccc2c(c1)C(=O)N([C@H](C)CO)C[C@@H](C)[C@@H](CN(C)S(=O)(=O)c1ccc(F)cc1)OCCCC[C@@H](C)O2 34.8%
CCCCC(=O)NCCc1cc2c(OC)ccc(OC)c2[nH]c1=O 20.3%
COc1cc2[nH]c(=O)n(CCCC(=O)NCCc3ccccc3)c(=O)c2cc1OC -2.35%
COc1cccc(NC(=O)CN(C)C(=O)CNC(=O)c2ccccc2F)c1 2.56%
Cn1nnnc1SCC(=O)NCc1cccc(C(=O)O)c1 -38.1% [at 10 µM]
CCCN(C)C[C@H]1Oc2cc(C#C[C@@H](C)O)ccc2S(=O)(=O)N([C@@H](C)CO)C[C@H]1C -11.5%
CCn1cc([N+](=O)[O-])c(C(=O)NCc2ccc3c(c2)OCO3)n1 -0.458%
Cc1ccc(CNC(=O)CCS(=O)(=O)c2cc3c(cc2Cl)NC(=O)CO3)cc1 18%
COC(=O)c1ccccc1N(C)S(=O)(=O)c1cc2c(cc1C)OCC(=O)N2 -12.3%
COc1ccc(C2c3c(-c4ccccc4O)n[nH]c3C(=O)N2CCc2ccc(OC)c(OC)c2)cc1 (stereo unspecified) 4.33%
C#CCN(C[C@@H]1[C@@H](OC(=O)NCc2ccccc2F)[C@@H](OC(=O)NCc2ccccc2F)Cn2c(=O)ccc(=O)n21)S(=O)(=O)c1ccc(C)cc1 -98.8%
COc1ccc2c(c1)c(CC(=O)OCC(N)=O)c(C)n2C(=O)c1ccc(Cl)cc1 31.9%
COc1ccc([N+](=O)[O-])c(S(=O)(=O)c2ccc(Cl)cc2)n1 -85.4%
C[C@H](NC(=O)C[C@H]1C[C@@H]2c3cc(NC(=O)Nc4ccc(C(F)(F)F)cc4)ccc3O[C@@H]2[C@@H](CO)O1)c1ccccc1 -4.02%
CN(C)C(=O)C[C@H]1C[C@@H]2c3cc(NC(=O)C4CCOCC4)ccc3O[C@@H]2[C@H](CO)O1 30.3%
N#Cc1cccc(C#N)c1NCC1CCCO1 (stereo unspecified) 13.6%
COCC#Cc1cnc2c(c1)C(=O)N([C@H](C)CO)C[C@@H](C)[C@@H](CN(C)C(=O)c1cccnc1)O2 4.29%
CC1=C(C(N)=O)C(c2ccccc2)n2nc(-c3ccncc3)nc2N1 (stereo unspecified) 36.6%
CCN(CC)C(=O)c1sc(NC(=O)c2ccncc2)c(C(=O)OC)c1C -4.98%
COc1ccc(NC(=O)CN(C)C(=O)c2cnc(Cl)c(Cl)c2)cc1 12.1%
COc1ccc(OC)c(CN2CCN(C(=O)c3ccc(NS(=O)(=O)c4cccc([N+](=O)[O-])c4)cc3)CC2)c1 2.19%
COc1ccc(OC)c(N(CC(=O)Nc2ccccc2)S(C)(=O)=O)c1 27.7%
Cc1nn(CC(=O)Nc2ccc(C(C)C)cc2)c(C)c1[N+](=O)[O-] -5.82%
CC(=O)Nc1cccc(OCC(=O)Nc2ccccc2)c1 -3.78%
CC(=O)Nc1ccc(NS(=O)(=O)c2ccc(C)cc2)cc1[N+](=O)[O-] 33.2% [at 10 µM]
CC(C)Cc1nnc(NC(=O)c2cc3c(s2)CCC3)s1 5.75%
C[C@@H]1CN([C@@H](C)CO)C(=O)c2cc(NC(=O)Nc3cccc4ccccc34)ccc2O[C@@H](C)CCCCO[C@H]1CN(C)C(=O)NC1CCCCC1 22.3%
N#Cc1ccc(C(c2ccc(C#N)cc2)n2cncn2)cc1 2.17%
N#Cc1c(C#N)c(O)c2ccccc2c1O 15%
OC[C@@H]1CN(Cc2ccccc2)C[C@H](n2cnc3c(NCc4ccc(F)cc4)ncnc32)O1 0.342%
O=C(COc1ccc(Cl)cc1Cl)NCCCN1CCOCC1 8.53%
COc1cc(NS(=O)(=O)c2ccc(N)cc2)nc(OC)n1 17.8%
CN(C)S(=O)(=O)c1ccc(N2CCCC2)c(C(=O)NCc2cccc(C(F)(F)F)c2)c1 4.68%
COc1ccc(NC(=O)N[C@@H]2CC[C@H](CCn3cc(-c4ccccc4F)nn3)O[C@H]2CO)cc1 19%
COc1ccccc1C1c2c(C)nn(-c3ccccc3)c2NC(=O)C1NC(=O)c1ccccc1 (stereo unspecified) -23.3%
Cn1cnnc1Sc1ccc(/C=C/C(=O)c2ccc(O)cc2)cc1[N+](=O)[O-] -94.3%
O=C(Nc1ccc(F)cc1)c1ccccc1 22.9%
O=C(Nc1ccc(F)cc1)N1CCCCN2[C@H](CO)[C@H](c3ccc(C#Cc4ccccc4)cc3)[C@H]2C1 -84.6%
CC(C)NC(=O)N(C)C[C@H]1OCCCC[C@@H](C)Oc2ccc(NC(=O)CCCN(C)C)cc2C(=O)N([C@@H](C)CO)C[C@@H]1C -5%
C[C@@H]1CN([C@@H](C)CO)C(=O)CCCn2cc(nn2)CO[C@H]1CN(C)Cc1ccncc1 8.73% [at 21 µM]
COc1ccc(N2C(=O)CC2(/C=C/c2ccccc2OC)C(=O)NC2CCCC2)cc1 (stereo unspecified) 20.7%
O=C(NC1CCCCC1)C(c1ccc2ncccc2c1)N(Cc1ccc2c(c1)OCO2)C(=O)c1ccc2c(c1)OCCO2 (stereo unspecified) 9.19%
CCCCN(C(=O)CCC(=O)Nc1cc(C)on1)C(C(=O)NC1CCCC1)c1ccc(OC)cc1 (stereo unspecified) -10.7%
C#CC(=O)N(c1ccc(OC)cc1OC)C(C(=O)NC1CCCC1)c1cccs1 (stereo unspecified) -106%
C#CC(=O)N(c1ccc(OC)c(OC)c1)C(C(=O)NC1CCCC1)c1cccs1 (stereo unspecified) -99.1%
CCCC(C(=O)NC(C)(C)C)N(Cc1ccc(F)cc1)C(=O)c1snc(C(N)=O)c1N (stereo unspecified) -19.4%
C#CC(=O)N(c1cccc(OC)c1)C(C(=O)NC1CCCC1)c1cccs1 (stereo unspecified) -104%
CC12CC(c3ccccc3O1)N(C(=O)c1ccc(Br)o1)C(=O)N2c1ccccc1 (stereo unspecified) -8.31%
CCCOc1ccccc1-n1sc2c(c1=S)-c1cc(OC)cc3c1N(C(=O)C3=O)C2(C)C -46.2%
COc1cccc(-c2nn(-c3ccccc3)cc2CN(C)C(C)c2ccncn2)c1 (stereo unspecified) 15.7%
Cc1c(NC(=O)c2ccccc2NS(=O)(=O)c2ccc(Br)cc2)c(=O)n(-c2ccccc2)n1C -8.93%
CCOC(=O)C1=C(NC(=O)c2ccc(Br)o2)Nc2ccccc2N=C1 31.5%
CCCNC(=O)N(C)C[C@H]1Oc2cc(C#CC(C)C)ccc2S(=O)(=O)N([C@@H](C)CO)C[C@H]1C 0.778%
CC(C)C#Cc1cnc2c(c1)C(=O)N([C@H](C)CO)C[C@H](C)[C@H](CN(C)C(=O)CN1CCOCC1)O2 23.2%
